Of roughly 7,900 targets only a part is listed; those with a hit were picked by preference. About 0.6% of all pairs of compound and target were hits.
What was measured:
Experiment in all cases: log2 fold change, soluble protein after heating vs DMSO (PISA); higher = thermal stabilisation; K562 cells, 10 uM, 30 min; active = over 0.2 and 3.5 SD of the protein, either way, in both replicates (recomputed)
[1] = compound: COC1=CC=C(C=C1)CN2C=CC3=C2C=C(C=C3)C(=O)NO
Method in brief: (§1)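 Soluble protein was quantified by TMTpro 16plex LC-MS/MS after channel sums were equalised. It was obtained as the supernatant after 21,000xg for 90 min from pooled aliquots of K562 cells (2×10^6 cells/mL, 10 μM compound, 30 min) heated for 3 min across 48°C-58°C and extracted in PBS with 0.5% NP-40 at 4°C. Thermal stability values are relative to control samples and come from duplicates. They are given as log2 fold changes.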

filanesib = compound: CON(C)C(=O)N1N=C(c2cc(F)ccc2F)S[C@@]1(CCCN)c1ccccc1 [filanesib]
Method in brief: as §1

zotarolimus = compound: CO[C@H]1C[C@@H]2CC[C@@H](C)[C@@](O)(O2)C(=O)C(=O)N2CCCC[C@H]2C(=O)O[C@H]([C@H](C)C[C@@H]2CC[C@H](n3cnnn3)[C@H](OC)C2)CC(=O)[C@H](C)/C=C(\C)[C@@H](O)[C@@H](OC)C(=O)[C@H](C)C[C@H](C)/C=C/C=C/C=C/1C [zotarolimus]
Method in brief: as §1

idasanutlin = compound: COc1cc(C(=O)O)ccc1NC(=O)[C@@H]1N[C@@H](CC(C)(C)C)[C@](C#N)(c2ccc(Cl)cc2F)[C@H]1c1cccc(Cl)c1F [idasanutlin]
Method in brief: as §1

alisertib = compound: COc1cc(Nc2ncc3c(n2)-c2ccc(Cl)cc2C(c2c(F)cccc2OC)=NC3)ccc1C(=O)O [alisertib]
Method in brief: as §1

[2] = compound: COc1cc2nc(-c3cc(F)ccc3O)nc(N[C@@H]3CNC[C@H]3C(C)(C)O)c2cc1OC
Method in brief: as §1

gefitinib = compound: COc1cc2ncnc(Nc3ccc(F)c(Cl)c3)c2cc1OCCCN1CCOCC1 [gefitinib]
Method in brief: as §1

[3] = compound: COc1cccc2cc(-c3nc([C@H]4CC[C@H](C(=O)O)CC4)n4ncnc(N)c34)[nH]c12
Method in brief: as §1

lapatinib = compound: CS(=O)(=O)CCNCc1ccc(-c2ccc3ncnc(Nc4ccc(OCc5cccc(F)c5)c(Cl)c4)c3c2)o1 [lapatinib]
Method in brief: as §1

pictilisib = compound: CS(=O)(=O)N1CCN(Cc2cc3nc(-c4cccc5[nH]ncc45)nc(N4CCOCC4)c3s2)CC1 [pictilisib]
Method in brief: as §1

Measured: log2 fold change

KSR1 (UniProt Q8IVT5)
Chain of UniProt Q8IVT5 (Q8IVT5 whole entry, looked up): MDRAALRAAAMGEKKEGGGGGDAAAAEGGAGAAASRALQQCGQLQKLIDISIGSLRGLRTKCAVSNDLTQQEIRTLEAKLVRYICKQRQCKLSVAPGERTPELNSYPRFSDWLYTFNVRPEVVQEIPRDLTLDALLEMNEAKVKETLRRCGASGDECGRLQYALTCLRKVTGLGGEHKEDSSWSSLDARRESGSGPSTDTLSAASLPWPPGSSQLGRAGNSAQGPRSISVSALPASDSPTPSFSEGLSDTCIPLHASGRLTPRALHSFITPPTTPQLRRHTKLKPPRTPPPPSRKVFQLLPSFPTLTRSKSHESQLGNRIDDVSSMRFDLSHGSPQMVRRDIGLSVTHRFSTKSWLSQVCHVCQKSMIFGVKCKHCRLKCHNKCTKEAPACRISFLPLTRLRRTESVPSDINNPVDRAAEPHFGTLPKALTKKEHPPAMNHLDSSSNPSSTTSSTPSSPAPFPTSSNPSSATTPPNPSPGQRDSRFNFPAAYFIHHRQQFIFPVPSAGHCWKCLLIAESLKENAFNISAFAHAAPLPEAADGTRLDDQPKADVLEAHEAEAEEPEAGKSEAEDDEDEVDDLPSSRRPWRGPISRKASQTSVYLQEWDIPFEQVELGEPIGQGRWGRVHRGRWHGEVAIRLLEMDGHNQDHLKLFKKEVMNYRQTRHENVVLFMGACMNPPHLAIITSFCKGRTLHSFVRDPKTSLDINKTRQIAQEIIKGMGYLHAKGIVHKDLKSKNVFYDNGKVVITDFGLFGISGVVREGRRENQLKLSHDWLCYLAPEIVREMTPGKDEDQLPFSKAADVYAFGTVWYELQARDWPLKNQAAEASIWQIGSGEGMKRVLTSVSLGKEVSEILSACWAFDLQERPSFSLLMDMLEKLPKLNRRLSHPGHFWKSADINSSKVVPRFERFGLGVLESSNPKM
inactive: [1] 0.015 | filanesib 0.033 | zotarolimus 0.016 | idasanutlin 0.034 | alisertib 0.123 | [2] -0.329 | gefitinib -0.028 | [3] 0.126 | lapatinib 0.087 | pictilisib 0.176

MAST4 (UniProt O15021)
Chain of UniProt O15021 (O15021 whole entry, looked up): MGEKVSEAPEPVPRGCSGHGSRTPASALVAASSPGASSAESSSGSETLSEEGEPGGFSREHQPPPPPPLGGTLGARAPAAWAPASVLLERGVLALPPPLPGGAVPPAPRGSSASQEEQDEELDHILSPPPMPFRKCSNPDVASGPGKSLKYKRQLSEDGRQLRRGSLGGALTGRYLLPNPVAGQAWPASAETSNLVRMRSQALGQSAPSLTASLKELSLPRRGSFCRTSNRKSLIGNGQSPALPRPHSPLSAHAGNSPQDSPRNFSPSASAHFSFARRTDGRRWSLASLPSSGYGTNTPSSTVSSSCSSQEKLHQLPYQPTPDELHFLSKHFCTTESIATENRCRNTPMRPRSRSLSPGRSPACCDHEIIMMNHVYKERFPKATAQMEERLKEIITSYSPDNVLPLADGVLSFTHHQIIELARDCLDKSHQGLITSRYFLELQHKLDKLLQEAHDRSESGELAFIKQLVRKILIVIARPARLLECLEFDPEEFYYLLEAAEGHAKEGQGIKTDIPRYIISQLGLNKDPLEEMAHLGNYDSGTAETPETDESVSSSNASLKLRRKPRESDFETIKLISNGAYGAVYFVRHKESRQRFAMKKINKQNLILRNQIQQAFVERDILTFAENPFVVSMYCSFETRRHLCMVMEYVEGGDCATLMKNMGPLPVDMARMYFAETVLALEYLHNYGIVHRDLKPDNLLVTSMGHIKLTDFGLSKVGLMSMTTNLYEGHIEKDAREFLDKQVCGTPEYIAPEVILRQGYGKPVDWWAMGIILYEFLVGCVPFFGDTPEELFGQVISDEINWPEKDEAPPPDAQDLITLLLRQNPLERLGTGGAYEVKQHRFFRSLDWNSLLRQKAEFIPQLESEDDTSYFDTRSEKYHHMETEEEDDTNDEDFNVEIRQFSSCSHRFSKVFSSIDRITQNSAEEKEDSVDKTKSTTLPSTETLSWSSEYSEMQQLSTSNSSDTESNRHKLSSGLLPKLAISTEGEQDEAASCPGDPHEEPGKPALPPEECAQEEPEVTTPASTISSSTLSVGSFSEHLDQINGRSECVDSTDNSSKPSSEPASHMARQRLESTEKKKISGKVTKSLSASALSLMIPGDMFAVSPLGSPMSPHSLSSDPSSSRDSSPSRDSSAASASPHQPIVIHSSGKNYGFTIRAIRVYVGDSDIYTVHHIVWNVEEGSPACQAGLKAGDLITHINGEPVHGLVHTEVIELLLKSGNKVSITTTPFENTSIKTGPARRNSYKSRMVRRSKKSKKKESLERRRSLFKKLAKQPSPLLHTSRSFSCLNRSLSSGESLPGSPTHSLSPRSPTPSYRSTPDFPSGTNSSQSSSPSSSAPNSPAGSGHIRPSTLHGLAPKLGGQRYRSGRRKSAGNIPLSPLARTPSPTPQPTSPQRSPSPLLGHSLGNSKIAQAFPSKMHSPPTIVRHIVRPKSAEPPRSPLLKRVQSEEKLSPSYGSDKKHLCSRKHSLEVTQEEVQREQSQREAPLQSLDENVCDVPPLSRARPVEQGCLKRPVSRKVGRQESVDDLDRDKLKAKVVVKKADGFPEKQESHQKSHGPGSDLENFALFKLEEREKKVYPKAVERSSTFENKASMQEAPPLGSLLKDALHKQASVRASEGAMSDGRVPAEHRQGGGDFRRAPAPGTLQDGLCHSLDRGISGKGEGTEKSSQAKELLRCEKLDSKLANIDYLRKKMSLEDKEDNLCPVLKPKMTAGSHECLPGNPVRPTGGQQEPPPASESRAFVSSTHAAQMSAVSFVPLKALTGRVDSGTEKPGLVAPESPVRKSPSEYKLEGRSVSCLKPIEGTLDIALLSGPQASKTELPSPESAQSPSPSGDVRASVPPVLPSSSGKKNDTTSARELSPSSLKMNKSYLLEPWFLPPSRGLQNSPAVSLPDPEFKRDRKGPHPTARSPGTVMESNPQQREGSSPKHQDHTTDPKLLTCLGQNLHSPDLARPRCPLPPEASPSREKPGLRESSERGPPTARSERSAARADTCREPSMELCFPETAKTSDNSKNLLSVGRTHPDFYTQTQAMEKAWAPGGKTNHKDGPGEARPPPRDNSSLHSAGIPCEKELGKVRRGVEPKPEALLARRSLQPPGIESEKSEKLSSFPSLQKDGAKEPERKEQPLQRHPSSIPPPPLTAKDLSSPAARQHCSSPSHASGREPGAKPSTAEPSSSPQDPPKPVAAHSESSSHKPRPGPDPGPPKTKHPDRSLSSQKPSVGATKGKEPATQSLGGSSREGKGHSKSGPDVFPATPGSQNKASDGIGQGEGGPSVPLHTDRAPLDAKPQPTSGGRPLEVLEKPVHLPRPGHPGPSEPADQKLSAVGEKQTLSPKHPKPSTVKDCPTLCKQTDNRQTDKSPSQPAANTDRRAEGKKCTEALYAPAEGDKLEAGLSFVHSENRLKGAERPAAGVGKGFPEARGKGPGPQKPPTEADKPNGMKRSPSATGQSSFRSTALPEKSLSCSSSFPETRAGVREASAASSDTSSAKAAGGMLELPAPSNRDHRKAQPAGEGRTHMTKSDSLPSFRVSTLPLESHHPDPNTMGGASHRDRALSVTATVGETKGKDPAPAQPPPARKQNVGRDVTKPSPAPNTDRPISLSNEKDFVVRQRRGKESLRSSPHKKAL
inactive: [1] -0.023 | filanesib -0.114 | zotarolimus 0.035 | idasanutlin -0.103 | alisertib -0.073 | [2] -0.283 | gefitinib -0.031 | [3] 0.019 | lapatinib 0.046 | pictilisib -0.036

IK (UniProt Q13123)
Chain of UniProt Q13123 (Q13123 whole entry, looked up): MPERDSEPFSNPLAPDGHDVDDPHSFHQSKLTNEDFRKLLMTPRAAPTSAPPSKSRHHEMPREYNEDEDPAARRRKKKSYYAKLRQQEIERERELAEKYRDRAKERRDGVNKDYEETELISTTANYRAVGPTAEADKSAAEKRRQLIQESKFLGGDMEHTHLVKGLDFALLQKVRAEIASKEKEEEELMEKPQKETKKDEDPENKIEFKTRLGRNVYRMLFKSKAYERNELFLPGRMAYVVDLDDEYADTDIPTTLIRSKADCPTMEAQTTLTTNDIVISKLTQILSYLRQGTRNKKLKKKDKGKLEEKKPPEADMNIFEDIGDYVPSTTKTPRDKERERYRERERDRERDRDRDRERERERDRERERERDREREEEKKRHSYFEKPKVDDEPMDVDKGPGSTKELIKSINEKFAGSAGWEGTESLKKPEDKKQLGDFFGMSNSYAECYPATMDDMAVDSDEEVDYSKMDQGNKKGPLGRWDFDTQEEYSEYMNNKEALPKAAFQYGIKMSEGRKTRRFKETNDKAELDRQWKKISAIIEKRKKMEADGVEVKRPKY
inactive: [1] 0.056 | filanesib 0.156 | zotarolimus 0.007 | idasanutlin 0.102 | alisertib -0.044 | [2] 0.07 | gefitinib 0.027 | [3] -0.096 | lapatinib -0.008 | pictilisib -0.035

ITPRIP (UniProt Q8IWB1)
Chain of UniProt Q8IWB1 (Q8IWB1 whole entry, looked up): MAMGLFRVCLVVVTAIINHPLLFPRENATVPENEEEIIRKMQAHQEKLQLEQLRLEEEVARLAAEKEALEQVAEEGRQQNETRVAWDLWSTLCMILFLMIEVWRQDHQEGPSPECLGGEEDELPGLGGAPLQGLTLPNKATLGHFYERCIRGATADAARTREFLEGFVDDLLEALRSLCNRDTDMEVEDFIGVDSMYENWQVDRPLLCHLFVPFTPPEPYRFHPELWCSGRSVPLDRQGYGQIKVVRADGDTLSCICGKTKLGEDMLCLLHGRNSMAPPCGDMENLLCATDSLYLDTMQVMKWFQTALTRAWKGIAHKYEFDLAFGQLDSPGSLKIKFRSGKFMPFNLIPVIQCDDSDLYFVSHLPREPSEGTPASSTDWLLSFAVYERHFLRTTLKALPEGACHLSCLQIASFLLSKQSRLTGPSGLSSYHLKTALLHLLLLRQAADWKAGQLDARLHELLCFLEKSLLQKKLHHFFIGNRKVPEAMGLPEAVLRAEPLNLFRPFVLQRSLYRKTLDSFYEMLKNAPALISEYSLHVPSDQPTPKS
inactive: [1] -0.042 | filanesib -0.022 | zotarolimus -0.024 | idasanutlin 0.014 | alisertib 0.012 | [2] -0.021 | gefitinib 0.018 | [3] -0.043 | lapatinib -0.038 | pictilisib 0.049

IRF3 (UniProt Q14653)
Chain of UniProt Q14653 (Q14653 whole entry, looked up): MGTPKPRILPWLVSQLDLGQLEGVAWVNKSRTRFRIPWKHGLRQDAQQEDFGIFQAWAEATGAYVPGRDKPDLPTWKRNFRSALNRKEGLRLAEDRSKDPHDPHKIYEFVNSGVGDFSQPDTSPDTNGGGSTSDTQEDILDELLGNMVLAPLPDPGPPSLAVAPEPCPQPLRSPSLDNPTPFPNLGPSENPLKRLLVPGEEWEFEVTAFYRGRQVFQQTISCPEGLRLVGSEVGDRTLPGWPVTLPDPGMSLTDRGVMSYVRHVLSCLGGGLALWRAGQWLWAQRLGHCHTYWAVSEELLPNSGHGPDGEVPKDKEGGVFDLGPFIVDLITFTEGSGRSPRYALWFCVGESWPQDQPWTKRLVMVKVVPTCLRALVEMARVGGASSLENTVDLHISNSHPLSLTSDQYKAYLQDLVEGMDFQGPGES
inactive: [1] -0.075 | filanesib -0.141 | zotarolimus 0.021 | idasanutlin -0.073 | alisertib -0.085 | [2] -0.08 | gefitinib 0.011 | [3] 0.023 | lapatinib -0.003 | pictilisib 0.053
